# HPGD block – HPGD (human) dehydrogenase inhibition | Potency, µM, for inactives: top-dose activity change, negative = inhibition, most hits filed as inhibitors | purified HPGD, NADH fluorescence kinetic, PGE2 substrate | 150,000 tested, 4.3% active | P15428; note: potency is the fitted concentration of half-maximal effect
#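 20 nM HPGD preincubated 15 min at room temperature with compound in 50 mM Tris-HCl pH 8, 0.01% Tween 20. Started with 1 mM NAD+ and 30 uM prostaglandin E2; NADH fluorescence (360/450 nm) read 5 times over 30-s intervals, last minus first.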
# PNC inhibitor – blocks assembly of the perinucleolar compartment; PC3M PTB-GFP, PNC prevalence imaging, 16 h; active compounds read low; activity change (PNC), negative = inhibition, % at 10 µM; 140,000 tested, 3.1% active; AID 2417;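 active = readout at or below -70, meaning at least 70% loss of cells showing the perinucleolar compartment, a nuclear body marking cancer cells; inconclusive = readout between -30 and a set limit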;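 note: plate controls were DMSO wells for no effect and camptothecin positive control wells for full effect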
#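 Read-out is percentage of cells bearing a perinucleolar compartment, from automated 20x imaging of fixed, Hoechst-stained PC3M PTB-GFP cells. Cells were seeded 4 h, then exposed 16 h to compound (23 nl of library stock) in duplicate plates.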
# ALDH1A1 block – ALDH1A1 (human) enzyme inhibition; P00352; Potency, µM (doses to about 75.3 µM), for inactives: at the top dose activity, negative = inhibition, hits mostly inhibitors; Purified ALDH1A1, NADH fluorescence, propionaldehyde substrate; 220,000 tested, 7.3% active;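 note: potency is the fitted concentration of half-maximal effect; plate controls were no enzyme wells and a reference inhibitor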
# Target sequence (P00352 whole entry, looked up): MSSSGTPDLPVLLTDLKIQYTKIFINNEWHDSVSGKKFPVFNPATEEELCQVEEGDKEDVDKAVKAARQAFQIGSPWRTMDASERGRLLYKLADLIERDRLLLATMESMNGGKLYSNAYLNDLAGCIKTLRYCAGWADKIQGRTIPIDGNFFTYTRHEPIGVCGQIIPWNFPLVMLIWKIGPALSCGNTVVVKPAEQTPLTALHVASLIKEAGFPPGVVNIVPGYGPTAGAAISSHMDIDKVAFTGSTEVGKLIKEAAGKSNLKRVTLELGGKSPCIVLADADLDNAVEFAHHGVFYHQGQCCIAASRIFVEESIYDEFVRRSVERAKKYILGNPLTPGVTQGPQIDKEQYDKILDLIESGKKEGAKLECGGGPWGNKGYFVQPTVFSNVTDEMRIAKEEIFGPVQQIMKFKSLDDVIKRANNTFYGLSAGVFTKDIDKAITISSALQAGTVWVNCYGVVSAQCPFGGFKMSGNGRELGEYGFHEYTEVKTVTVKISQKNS
# An asterisk follows results filed as active; ? = inconclusive; . = not tested or not shown; [ ] = dose if it differs, or a comment. An excerpt weighted towards active compounds, which were near 11% of everything screened. Unless noted, calls come from the whole dose curve; as a rule, active = well fitted inhibition curve with a large enough effect (not every such curve was filed as active); inconclusive = small, poorly fitted or top-dose-only effect, or another doubt; inactive = no such curve, though single readings can be large or run the other way. Unless noted, % is set by controls: 0 for no effect and ±100 for the full control effect.
SMILES,HPGD block,PNC inhibitor,ALDH1A1 block
O=C(O)Cc1sc(NCc2ccco2)nc1-c1ccccc1,.,.,3.5µM*
O=C(Nc1cccc(F)c1)N1CCCC2(CCN(C(=O)c3ccncc3)CC2)C1,-7%,.,19%
CCN(CC)c1ccc(C=C2C(=O)OC3(CCCC3)OC2=O)cc1,?,?,0.71µM*
C=CCOc1ccc(CNCCc2ccc(S(N)(=O)=O)cc2)cc1,.,.,7%
CCOc1ccc(S(=O)(=O)NCCC(=O)OCN2C(=O)c3ccccc3C2=O)cc1,-2%,-7,?
C(=C\c1ccccc1)/CSc1nnc(-c2ccncc2)n1Cc1ccco1,-19%,27,?
CC(=O)Nc1ccc2c(c1)C(=O)c1ccccc1C2=O,-4%,-4,3.5µM*
O=C(CCC(=O)N(CC(=O)NC1CCCCC1)CC1CCCO1)Nc1nccs1 (stereo not drawn),.,.,9%
O=C(O)c1ccccc1C(=O)Nc1nccs1,-2%,29,9%
COc1ccc2[nH]cc(C=O)c2c1,-27%,53,?
CC(=O)Oc1cc2cccc(OC(C)=O)c(=O)c2c(OC(C)=O)c1OC(C)=O,.,.,4µM*
COCCCNCCOCCOc1ccccc1-c1ccccc1,-1%,-17,-1%
CCCC(=O)N1CCN(c2ccc([N+](=O)[O-])c(NC(C)c3ccccc3)c2)CC1 (stereo not drawn),-27%,96,?
COc1ccccc1NC(=O)C(=O)N(c1cccnc1)C(C(=O)NC(C)(C)C)c1ccccc1F (stereo not drawn),.,.,-1%
Cc1ccc(NC2=C(Cl)C(=O)OC2NC(=O)c2ccccc2)cc1 (stereo not drawn),-4%,?,-10%
CCCn1c(N)c(C(=O)CSc2nnc(Cc3ccccc3)o2)c(=O)n(C)c1=O,-10%,-100*,4%
CCOC(=O)C1(Cc2ccc(OC)cc2)CCN(C(=O)CN2CCN(CC)CC2)CC1,.,.,25µM*
COc1ccc(/C=C/C(=O)Nc2cc(S(=O)(=O)N3CCOCC3)ccc2N2CCCC2)cc1OC,.,.,-1%
CCOC(=O)c1c(NC(=S)NC(=O)c2ccc(Cn3cc(Cl)cn3)o2)sc2c1CCCCC2,-7%,11,-8%
COc1ccc(NC(=O)N2CC[C@@]3(CCCN(C(=O)c4ccco4)C3)C2)cc1,0%,.,-7%
COc1cc(OC)c(N2CC34C=CC(O3)C(C(=O)O)C4C2=O)cc1Cl (stereo not drawn),-5%,-92*,-3%
COc1cccc(-c2csc(N3CCN(C(=O)C4CCCCC4)CC3)n2)c1,-5%,30,13µM*
Cc1cccc(-c2nnc(SCc3nc4ccccc4[nH]3)n2Cc2ccco2)c1,.,-9,16%
COc1ccccc1N(C)S(=O)(=O)c1ccc(C(=O)NCC(C)C)cc1,25µM*,8,-1%
CC(C)(C)NC(=O)CSc1nncn1NCc1c(Cl)cccc1Cl,-9%,-100*,-3%
SMILES,HPGD block,PNC inhibitor,ALDH1A1 block
C=C(C)[C@H]1CC=C(C)C(=O)C1,5%,.,18%
O=C(CSc1nc2[nH]ncc2c(=O)n1-c1ccccc1Cl)N1CCCC1,.,.,32µM*
COc1ccccc1NS(=O)(=O)c1cccc(C(=O)NN=C2CCCCCC2)c1,-17%,2,13µM*
CCc1c(C)sc(NC(=O)c2cccs2)c1C(=O)OC(C)C,?,19,?
CC(OC(=O)c1nn(C(C)C)c(=O)c2ccccc12)C(=O)Nc1ncc(Cl)cc1Cl (stereo not drawn),-6%,21,-3%
CC(C)(C)OC(=O)NCCCCCNC(=O)c1[nH]cnc1C(=O)N[C@@H](CCCCNC(=O)OC(C)(C)C)C(=O)OC(C)(C)C,.,.,-15%
Cc1ccc(S(=O)(=O)NCCCCCC(=O)NC(C)(C)CO)cc1,-9%,?,7.9µM*
Cc1cc(C)cc(Oc2ccc(NC(=O)C3CC=CCC3C(=O)O)cc2)c1 (stereo not drawn),.,.,2.8µM*
COc1cc(/C=c2\s/c(=C(/C#N)C(=O)N3CCCC3)n(-c3ccccc3)c2=O)ccc1O,-13%,?,23%
Cc1ccc(Cl)cc1N1CCN(S(=O)(=O)c2ccc3[nH]c(=O)c(=O)[nH]c3c2)CC1,.,.,3%
CCN(CC)S(=O)(=O)c1ccc(N2CCCCC2)c(C(=O)Nc2ccccc2N2CCOCC2)c1,-14%,14,-6%
COc1cc(CC(CC(=O)O)CC(C)OCc2ccccc2)cc(OC)c1 (stereo not drawn),-3%,-7,-3%
CC1CCCN(C2=C(NS(=O)(=O)c3ccc(Cl)cc3)C(=O)c3ccccc3C2=O)C1 (stereo not drawn),-25%,?,13µM*
Cc1cc(Cl)c(OCCN2C(=O)NC(C)(C)C2=O)c(Br)c1,-2%,-5,2%
Nc1ccc(N(S(=O)(=O)c2ccccc2)S(=O)(=O)c2ccccc2)c(Cl)c1,-1%,.,-12%[13.5 µM]
COc1ccc(/C=N/NC(=O)Cn2cnc3ccccc3c2=O)cc1,-9%,-25,8%
COc1ccc(-n2c(SCC(=O)C(C)(C)C)nc3ccsc3c2=O)cc1,.,.,-12%
NC(=O)COC(=O)CNC(=O)c1sc2ccccc2c1Cl,.,.,22µM*
Cc1ccc(SCC(=O)Nc2ccc(N3CCN(C)CC3)c(F)c2)c(C)c1,.,.,-8%
CCOc1cc(C=O)ccc1OCC(=O)N1CCCC1,.,.,-5%
O=C(CSc1nnc(Cc2ccccc2)o1)c1ccccc1,.,.,-3%
COc1ccc2[nH]cc(CCNc3ncncc3-c3c(C)noc3C)c2c1,.,.,2%
Cc1nnc(SCC(=O)N2CCCc3ccccc32)[nH]c1=O,-8%,22,-11%
Cc1cc(C)c(NC(=O)Nc2ccccc2C)c(Cl)c1,.,.,9%
CCOC(=O)c1c(C)[nH]c(C(=O)CSc2nc(C)cc(C)n2)c1C,-1%,6,16µM*
SMILES,HPGD block,PNC inhibitor,ALDH1A1 block
O=C(C[n+]1ccccc1)N/N=C/c1cccs1,.,.,6%
O=C(Nc1ccc(Br)c(Cl)c1)C1CC1,18µM*,31,-13%
CCOc1ccc(N2C(=O)CC(NC3CCCCNC3=O)C2=O)cc1 (stereo not drawn),-3%,?,20µM*
COc1ccc(/C(C)=N/NC(=O)c2ccccc2N)cc1,.,.,-9%
CCCCC[C@H](O)/C=C/C=C\C=C\C=C\[C@@H](O)[C@@H](O)CCCC(=O)O,1%,.,10%
CCn1c(N2CCN(C(=S)Nc3ccc(OC)cc3)CC2)nc2ccccc21,.,.,-3%
O=C(CSc1nnnn1C1CCCCC1)NCc1ccccc1,-7%,6,?
CCOC(=O)c1cnn2c(N)c(C#N)nnc12,-12%,-117*,-3%
COc1ccc2c(c1)O[C@@H](c1ccc3c(c1)OCO3)[C@H](OC(=O)NS(=O)(=O)c1ccc(F)cc1)C2=O,-13%,.,?
Cc1cc(C)cc(C(=O)N2CCN(c3ccccn3)CC2)c1,.,.,-8%
O=C(NNC(=O)c1ccccn1)c1cccc([N+](=O)[O-])c1,.,.,9%
CC(=O)CCC(=O)N1CCCC(CNC(=O)c2ccc(-c3ccccc3)cc2)C1 (stereo not drawn),.,.,-2%
O=C(CSc1nnnn1Cc1ccccc1)NCC(=O)c1ccccc1,-10%,?,8.9µM*
CC(=O)N1CCC2(CCCN(c3ccccc3)C2)CC1,-10%,.,-5%
O=C(NCc1ccc2c(c1)OCO2)c1nn(-c2ccccc2)c(=O)c2ccccc12,-16%,-22,5.6µM*

# From PubChem
